Compound activity (PubChem)
RORg inh = qHTS for inhibitors of ROR gamma transcriptional activity. Potency, µM (series often up to 53.6 µM), most hits filed as inhibitors. 310,000 tested, 5.4% active. Nuclear receptor ROR-gamma (Mus musculus), P51450. Drosophila S2 Gal4-RORgamma UAS-luciferase reporter, 20 h. AID 2551, 2010; also: nearly all actives have a fitted effect of over 60% in size
Target sequence (P51450 whole entry, looked up, the tested form may be a part): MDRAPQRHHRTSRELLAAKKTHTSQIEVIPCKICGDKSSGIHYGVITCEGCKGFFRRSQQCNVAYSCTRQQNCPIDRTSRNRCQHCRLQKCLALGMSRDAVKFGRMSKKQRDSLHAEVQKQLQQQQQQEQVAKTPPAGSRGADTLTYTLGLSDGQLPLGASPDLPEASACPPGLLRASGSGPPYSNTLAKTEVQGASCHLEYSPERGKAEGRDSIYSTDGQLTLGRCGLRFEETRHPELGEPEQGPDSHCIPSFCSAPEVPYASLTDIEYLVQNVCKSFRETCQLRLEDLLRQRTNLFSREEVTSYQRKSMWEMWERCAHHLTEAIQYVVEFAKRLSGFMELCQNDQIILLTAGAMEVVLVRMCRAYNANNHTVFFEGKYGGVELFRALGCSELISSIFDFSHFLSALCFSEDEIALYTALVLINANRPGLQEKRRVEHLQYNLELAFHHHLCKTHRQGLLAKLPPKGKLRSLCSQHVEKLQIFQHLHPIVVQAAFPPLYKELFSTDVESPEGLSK
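Compounds are pin-transferred onto Drosophila Schneider cells expressing a copper-inducible Gal4–ROR gamma transactivation domain fusion. After 1 hr, copper sulfate is added to 700 uM final; luciferase is read 20 hr later.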
KB-V1 cytotox = qHTS assay for MDR1-selective chemotherapeutics: Primary screen using the drug-selected MDR subline cells KB-V1. KB-V1 MDR cells viability, CellTiter-Glo, 72 h. 400,000 tested, 3.4% active. Potency, µM (titrated, usually from 46.1 µM), hits mostly cytotoxic; also: nearly all actives have a fitted effect of over 60% in size
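Cytotoxicity via CellTiter-Glo luminescence after 72 h compound exposure at 37 degrees C. Cells: drug-selected KB-V1 line, DMEM phenol-red free plus 10% FBS. Compounds tested at multiple concentrations; normalized data fitted to concentration-effect curves.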
Gal4-VP16 FLuc = VP16 counterscreen qHTS for inhibitors of ROR gamma transcriptional activity; Drosophila S2 Gal4-VP16 UAS-luciferase, luminescence, 20 h; Potency, µM (top dose mostly 53.6 µM), most hits filed as inhibitors; 310,000 tested, 3.5% active;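 also: Gal4-VP16 expression switched on by copper sulfate through the metallothionein promoter; nearly all actives have a fitted effect of over 50% in size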
SW480 rerep = A quantitative high throughput screen for small molecules that induce DNA re-replication in SW480 colon adenocarcinoma cells; SW480 DNA re-replication, Hoechst DNA content imaging, 48 h; 340,000 tested, 1.8% active; Potency, µM (titrated, usually from 46.1 µM), most hits filed as activators; AID 624297, 2012; also: nearly all actives have a fitted effect of over 55% in size
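Image-based DNA-content assay: after two days of treatment, nuclei were labelled with the DNA dye Hoechst and imaged, and hits were compounds raising the count of nuclei showing high fluorescence intensity.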
KB-3-1 cytotox = qHTS assay for MDR1-selective chemotherapeutics: Primary screen using the parental adenocarcinoma cell KB-3-1; 400,000 tested, 1.4% active; Potency, µM (titrated, usually from 46.1 µM), most hits filed as cytotoxic; KB-3-1 viability, CellTiter-Glo ATP luminescence, 72 h; also: nearly all actives have a fitted effect of over 60% in size
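Multi-concentration cytotoxicity screen in KB-3-1 cells grown in DMEM lacking phenol red with 10% FBS. After 72 h at 37 °C with compound, ATP-dependent luminescence was recorded.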
MCF10A rereplic = A quantitative high throughput screen for small molecules that induce DNA re-replication in MCF 10a normal breast cells; 350,000 tested, 2.9% active; MCF 10A DNA re-replication, Hoechst nuclear intensity, 48 h; AID 624296, 2012; Potency, µM (highest dose often 46.1 µM), actives largely listed as activators; also: nearly all actives have a fitted effect of over 50% in size
Of the large screens only hits and unclear results are named; the others gave an inactive call. An excerpt weighted towards active compounds, which were near 10% of everything screened. Calls follow the shape of the dose curve; as a rule, active = well fitted curve in the direction sought with a large enough effect; inconclusive = small, poorly fitted or top-dose-only effect, or another doubt; inactive = no such curve, though single readings can be large; an effect the other way counts as inactive or inconclusive.

O=c1c(S(=O)(=O)c2ccccc2)cn(Cc2ccc(F)cc2)c2cc(N3CCCCC3)c(F)cc12	none (no result: RORg inh, Gal4-VP16 FLuc, SW480 rerep, MCF10A rereplic)
O=C(NCc1ccccc1F)C(=O)NCC(c1ccco1)S(=O)(=O)c1cccs1 (stereo not drawn)	none (no result: RORg inh, Gal4-VP16 FLuc, SW480 rerep, MCF10A rereplic)
C=CCn1c(-c2ccc(F)cc2)n[nH]c1=S	RORg inh 7.9µM, Gal4-VP16 FLuc inconclusive
CC1CCc2c(sc(NC(=O)c3cc(-c4ccc(F)cc4)on3)c2C(N)=O)C1 (stereo not drawn)	none (no result: RORg inh, Gal4-VP16 FLuc, SW480 rerep, MCF10A rereplic)
O=C(N/N=C/c1ccc([N+](=O)[O-])o1)c1cc(-c2ccncc2)nc2ccccc12	KB-V1 cytotox inconclusive, SW480 rerep inconclusive, KB-3-1 cytotox inconclusive, MCF10A rereplic 5µM
Cc1cccn2c(=O)c3cc(C#N)c(=NC(=O)c4ccccc4)n(Cc4ccco4)c3nc12	KB-V1 cytotox inconclusive, SW480 rerep 7.31µM, MCF10A rereplic 2.31µM (no result: RORg inh, Gal4-VP16 FLuc)
CC1(C(=O)Nc2ccc3c(c2)OCCO3)CN(S(C)(=O)=O)CC(=O)N1CCCn1ccnc1 (stereo not drawn)	KB-3-1 cytotox inconclusive (no result: RORg inh, Gal4-VP16 FLuc, SW480 rerep, MCF10A rereplic)
COc1ccc(NC(=O)c2c(C)nn(Cc3ccccc3)c2Cl)cc1S(=O)(=O)N1CCOCC1	RORg inh inconclusive, MCF10A rereplic 2.1µM
Cc1cc(C(=O)Nc2sc3c(c2C#N)CCC(C(C)(C)C)C3)no1 (stereo not drawn)	SW480 rerep inconclusive, KB-3-1 cytotox inconclusive, MCF10A rereplic inconclusive
O=S(=O)(c1ccccc1Br)N1CCN(c2nc(-c3cccs3)nc3ccccc23)CC1	none (no result: RORg inh, Gal4-VP16 FLuc, SW480 rerep, MCF10A rereplic)
CC1(C)CC2(CC(c3ccccc3)c3ccc(O)cc3O2)NC(=S)N1 (stereo not drawn)	RORg inh 11µM
CCCCCCN(C(=O)CCCCCN1C(=O)NC(c2ccc([N+](=O)[O-])cc2)C(C(=O)OCc2ccccc2)=C1C)C(C(=O)NCCCC)C1CCCCC1 (stereo not drawn)	none (no result: RORg inh, Gal4-VP16 FLuc)
Cc1ccc(OCCn2cc(/C=N/NC(=O)c3ccncc3)c3ccccc32)cc1	RORg inh 5.01µM, Gal4-VP16 FLuc 11.2µM, MCF10A rereplic inconclusive
O=C(O)c1ccc(CSc2nc3ccc(N4C(=O)C5C6C=CC(C6)C5C4=O)cc3s2)cc1 (stereo not drawn)	MCF10A rereplic inconclusive
CCOC(=O)C(CC)Sc1c(CC)cnc2c1c(=O)n(C)c(=O)n2C (stereo not drawn)	none (no result: RORg inh, Gal4-VP16 FLuc, SW480 rerep, MCF10A rereplic)
Cc1ccc(Nc2nc(N)nc(CN3CCN(C)CC3)n2)cc1C	none (no result: KB-V1 cytotox, SW480 rerep, KB-3-1 cytotox, MCF10A rereplic)
CCC1S/C(=N/N=C/c2cccs2)NC1=O (stereo not drawn)	RORg inh 0.79µM, Gal4-VP16 FLuc 4µM
COCCn1c(SCC(=O)N2CCCCC2)nc2ccccc2c1=O	RORg inh inconclusive, KB-V1 cytotox 4.1µM
CCN(CC)CCCn1c(=S)[nH]c2ncccc2c1=O	none
COc1cccc(-c2nccc(-n3ccnc3)n2)c1	none (no result: KB-V1 cytotox, SW480 rerep, KB-3-1 cytotox, MCF10A rereplic)
CC(C)OCCCn1c(=S)[nH]c2ncccc2c1=O	RORg inh 8.9µM, Gal4-VP16 FLuc inconclusive
O=C(c1ccc([N+](=O)[O-])s1)N1CCCc2ccccc21	KB-V1 cytotox inconclusive, SW480 rerep 6.5µM
CCCN(CCC)S(=O)(=O)c1ccc(N2CCCC2=O)c([N+](=O)[O-])c1	KB-V1 cytotox 21µM
COCc1n[nH]c(=S)n1-c1ccccc1	none
CCCNc1nc2c(c(=O)n(C)c(=O)n2C)n1Cc1cccc(C)c1	KB-V1 cytotox 9.2µM, Gal4-VP16 FLuc 5µM, KB-3-1 cytotox inconclusive
c1ccc(OCCn2c(-c3ccco3)nc3ccccc32)cc1	RORg inh 11µM
CCC(C)n1c(/C=C/c2ccccc2)nc2ccccc21 (stereo not drawn)	RORg inh 10µM, Gal4-VP16 FLuc 13µM
